The whole screen tested about 52,000 compounds, of which about 4,300 (8.3%) were called active. What follows is part of a selection rich in actives, with near analogues and random picks from the rest. Values without a mark were called inactive. Rule as the data show it: active = survival mostly below about 52% (no sharp cut-off); inactive = mostly above about 56%.

For the assay, the system named is DeltatarO mutant. The experiment in a line: S. aureus survival, RN4220 and DeltatarO strains – OD600, teichoic acid synthesis inhibitors, primary screen (AID 463173). Conditions: S. aureus RN4220 wild type/DeltatarO growth, OD600, 18 h, active compounds read low, screened at 18.75 µg/mL (by protocol).
Regarding `Cc1ccc(NC(=O)C(=O)NCC2(c3ccccc3)CCCC2)cc1Cl`, the survival was 97%. As for `CCOCCc1nn2c(=O)cc(COC(=O)c3cccc(C)c3)nc2s1`, the survival was -5% (active). In the case of `CCOc1ccc(OCC)c(NC(=O)C(NS(=O)(=O)c2cccs2)c2ccccc2)c1` (configuration not stated), the survival was 66%. Under `CCOC(=O)c1ccc2c(c1)N(Cc1cc(C)ccc1C)C(=O)c1ccccc1S2(=O)=O` stands 85%; under `COc1ccc(C(=O)NCCSc2ccccn2)cc1`, 78%.

In the case of `CCOC(=O)CSc1nnc(CNc2ccc(C)cc2C)n1-c1ccccc1`, the survival was 58%. Take `COc1cccc(CNC(=O)CN2C(=O)N(c3cccc(Cl)c3)S(=O)(=O)c3ccccc32)c1OC`: the survival is 72%. On to `COc1ccc(Nc2nnc(-c3ccc(C)c(S(N)(=O)=O)c3)c3ccccc23)cc1`, for which the survival is 70%. Under `CCOC(=O)COc1nc(C)c(Br)c(OC)n1` stands 81%; under `O=C(Cn1c(=O)nc(-c2ccccc2)c2ccccc21)Nc1ccc(Cl)cc1F`, 73%; under `CC(C)(C)C1CCc2onc(C(=O)Nc3sc4c(c3C(N)=O)CCCC4)c2C1` (configuration not stated), 45% (active). Under `Cc1ccc(N2CCN(C(=O)C3CCN(S(=O)(=O)c4ccc5c(c4)oc(=O)n5C)CC3)CC2C)cc1` (configuration not stated) stands 109%; under `CCOc1ccc(-c2cn3c(n2)sc2cc(C(=O)NCCc4ccc(OC)c(OC)c4)ccc23)cc1`, 49% (active). On to `COc1ccc(Cn2c(C(=O)O)c(CNCc3cccs3)c3ccc(C)cc32)cc1`, for which the survival is 89%. In the case of `CC(C)(C)NC(=O)CCSc1nc(-c2ccc3c(c2)OCO3)cc(C(F)(F)F)n1` it was 15% (active); in that of `Cc1ccc2c(c1)c(=O)c1ccccc1n2CCCC(=O)Nc1ccc(C)c(C)c1`, 43% (active); in that of `COCCNC(=O)CN1C(=O)c2cccnc2Oc2ccc(Cl)cc21`, 85%.

Regarding `CCOc1ccc2nc(NC(=O)c3nc(SC)ncc3Cl)sc2c1`, the survival was 95%. In the case of `COc1ccc(OCCn2c(C3CC(=O)N(c4ccc(F)cc4)C3)nc3ccccc32)cc1` (configuration not stated) it was 59% (active). As for `CC1CCN(c2nc(-c3ccc(C(C)(C)C)cc3)nc3ccccc23)CC1`, the survival is 6% (active).

On to `COc1cc(OC)c(NC(=O)c2cnn(-c3ccccc3)c2-n2cccc2)cc1Cl`, for which the survival was 84%.

In the case of `CCCNC(=O)C1CCN(C(=O)N2CC(C)Oc3ccccc32)CC1` (configuration not stated), the survival is 65%.

Consider `COc1cc(C2C(C#N)=C(N)Oc3n[nH]c(C(F)(F)F)c32)ccc1OCC(N)=O` (configuration not stated), for which the survival is 72%. Under `CCc1cc(C(=O)NCc2ccc(F)cc2)no1` stands 53%; under `O=C(Nc1cccc(F)c1)[C@@H](c1ccccc1)N1Cc2ccccc2C1=O`, 46% (active); under `COc1ccc(-c2nc3cc(C)ccn3c2NC(=O)c2ccc(F)cc2)cc1`, 37% (active). Consider `COc1ccc(Cn2c(C(=O)O)c(CNCCc3cc(OC)ccc3OC)c3ccc(C)cc32)cc1`, for which the survival was 85%. In the case of `CCc1ccc(C2=C(C)C(N3CCC(C(=O)NCc4ccccc4)CC3)=NS2(=O)=O)cc1`, the survival is 89%. Under `CC(=O)N1CCc2c(sc3nc(SCC(C)C)n(-c4ccc(C)c(Cl)c4)c(=O)c23)C1` stands 45% (active). Turning to `CCN(Cc1ccccc1)C(=O)c1nn(-c2ccc(OC)cc2)c(=O)c2c1c1ccccc1n2C`, the survival is 68%.

Take `CC(=O)c1c(C)oc2c1cc(NS(=O)(=O)c1ccc(C(C)(C)C)cc1)c1ccccc12`: the survival is 64%.

Take `Cc1ccc(SCCNC(=O)CN(c2cccc(C)c2C)S(C)(=O)=O)cc1`: the survival is 57%. Take `Cc1cccc(NC(=O)CN2C(=O)C(c3ccc(F)cc3)=NC23CCCCCC3)c1`: the survival is 87%. Under `CCOC(=O)c1ccc(NC(=O)c2ncn(-c3ccccc3)n2)cc1` stands 99%.

Take `O=S(=O)(c1ccccc1)c1nc(-c2ccc(F)cc2)oc1N1CCCCCC1`: the survival is 33% (active). With `COc1cccc(NC(=O)Nc2ccc3snnc3c2)c1`, the survival is 68%. In the case of `CCOc1ccc(NC(=O)CN(Cc2ccccc2)S(=O)(=O)c2ccc(Cl)cc2)cc1` it was 78%; in that of `CCc1ccc(C(=O)CC2(O)C(=O)N(Cc3ccc(C)cc3)c3ccccc32)cc1` (configuration not stated), 57%. For the compound `CCc1ccc2occ(CC(=O)Nc3sc4c(c3C(=O)OC)CCC4)c2c1`, the survival is 70%.

As for `CCOC(=O)c1c(NC(=O)c2cc(OC)c(OC)c(OC)c2)sc2c1CCCC2`, the survival is 81%.

For `COc1ccccc1-c1nc2c(c(SCc3ccc(F)cc3Cl)n1)Cc1c(CO)cnc(C)c1O2`, the survival was 69%. Regarding `Cc1ccc2oc(-c3ccc(C)c(NC(=O)/C=C/c4ccco4)c3)nc2c1`, the survival was 58%.

Turning to `Cc1ccc(CNc2nc(-c3ccco3)nn2C(=O)c2ccccc2[N+](=O)[O-])cc1`, the survival was 111%. Under `Cc1ccc(S(=O)(=O)c2cn(CC(=O)Nc3ccc(Cl)cc3)c3ccc(F)cc3c2=O)cc1C` stands 53%. For `COc1ccc(NC(=O)Cn2c(SCc3ccc(C)cc3)nc3cccnc32)c(OC)c1`, the survival was 82%. Under `Cc1ccc(CCNC(=O)C2CCCN(c3nnc(C)c4c(C)n(-c5ccccc5)nc34)C2)cc1` (configuration not stated) stands 80%.

For `Cc1oc(-c2ccccc2Cl)nc1CS(=O)CC(=O)N1CCN(c2cccc(C(F)(F)F)c2)CC1` (configuration not stated), the survival is 131%.

Take `COc1ccc(CCNC(=O)CCCn2c(=O)c3ccccc3n(Cc3ccccc3C)c2=O)cc1OC`: the survival was 85%. In the case of `CCOC(=O)c1[nH]c(C)c(CCC(=O)Nc2ccccc2C(=O)OC)c1C` it was 77%; in that of `Cc1ccccc1C1C(C#N)=C(N)NC(S)=C1C#N` (configuration not stated), 93%. In the case of `CC(C)CCNC(=O)C1CCN(C(=O)c2cc3sccc3n2Cc2ccc(Cl)cc2)CC1` it was 40% (active); in that of `Cn1c(=O)c2cc(C(=O)N3CCN(c4ccc(Cl)cc4)CC3)sc2c2ccccc21`, 56% (active); in that of `CC1CCCN(Cc2c(O)ccc3c(=O)c(Oc4ccc(C(C)(C)C)cc4)c(C(F)(F)F)oc23)C1` (configuration not stated), 17% (active). In the case of `CCCn1c(=O)c2sccc2n2c(CCCC(=O)Nc3ccc(Oc4ccc(Cl)cc4)cc3)nnc12` it was 98%; in that of `COC(=O)c1ccc(Cn2nnc3sc4c(c3c2=O)CCC(C)C4)cc1` (configuration not stated), 79%; in that of `COc1ccc(-c2nc3ccccc3o2)cc1N`, 72%. With `Cc1ccc2c(=O)cc(C(=O)Nc3c(C)n(C)n(-c4ccccc4)c3=O)oc2c1`, the survival was 39% (active).

The values are drawn from PubChem BioAssay AID463173 (ICCB-Longwood Screening Facility, Harvard Medical School, 2010).
